Source: PubChem BioAssay AID1619 (SRMLSC, 2009)
Screen size: about 220,000 compounds; about 830 (0.38%) were called active.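 Rule for the calls: active = compound inhibiting the enzyme by more than half at any dose during confirmatory dose-response retesting; inconclusive = strong single-dose inhibitors picked by rank but not retested; inactive = the rest.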 These entries were drawn from the full list. Results with a measured potency or affinity are listed apart.

target: Leucine aminopeptidase (Plasmodium falciparum (isolate 3D7)) (UniProt Q8IL11); assay: P. falciparum M17LAP inhibitors, primary screen, biochemical, fluorogenic H-Leu-NHMec substrate, 1536-well (AID 1619); conditions: recombinant M17LAP, H-Leu-NHMec fluorogenic kinetic assay; at 30 µM; hits give high values;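 note: plate controls were full reaction with DMSO carrier for no effect and no enzyme background for full effect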
Sequence (Q8IL11 whole entry, looked up): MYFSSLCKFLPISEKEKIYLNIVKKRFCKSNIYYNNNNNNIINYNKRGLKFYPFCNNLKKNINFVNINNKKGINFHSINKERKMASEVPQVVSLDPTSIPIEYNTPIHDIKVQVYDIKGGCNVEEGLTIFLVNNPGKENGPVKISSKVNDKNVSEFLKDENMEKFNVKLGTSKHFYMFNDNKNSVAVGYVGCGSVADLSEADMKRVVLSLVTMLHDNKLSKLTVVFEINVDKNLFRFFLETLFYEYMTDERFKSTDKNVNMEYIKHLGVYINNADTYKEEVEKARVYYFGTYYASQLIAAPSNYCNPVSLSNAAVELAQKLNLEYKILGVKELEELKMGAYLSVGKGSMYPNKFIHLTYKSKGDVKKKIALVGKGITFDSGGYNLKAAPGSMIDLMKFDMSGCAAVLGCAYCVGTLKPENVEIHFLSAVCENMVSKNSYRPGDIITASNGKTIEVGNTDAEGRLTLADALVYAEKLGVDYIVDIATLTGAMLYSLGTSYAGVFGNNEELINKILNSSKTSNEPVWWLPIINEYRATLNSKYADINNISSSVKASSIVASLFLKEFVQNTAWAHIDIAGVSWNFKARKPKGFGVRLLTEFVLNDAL

inhibition, inactive:
O=C(NNC(=O)C1CC2CCC1C2)c1ccccc1 (configuration not stated) 17.8%
O=C(NNC(=S)NC1CCCCC1)c1sc2ccccc2c1Cl 13.2%
CC(C)(C)c1ccc(/C=C2\Oc3cc(OC(=O)N4CCOCC4)ccc3C2=O)cc1 -5.21%
CCCC(C)NS(=O)(=O)c1ccc(OC)c(C)c1 (configuration not stated) 1.13%
Cn1c(-c2ccc3ccccc3n2)nc2cnccc21 9.33%
CCCNC(=O)C(=O)NCc1ccccn1 -4.32%
Cc1ccc(NC(=O)NC(=O)CN2C(=O)NC3(CCCCCCC3)C2=O)c(C)c1 3.61%
COc1ccccc1NC(=O)CN1C(=O)NC2(CCCCCCC2)C1=O -0.01%
O=C(CN1C(=O)NC2(CCCCC2)C1=O)Nc1ccccc1Cl 30.3%
Cc1ccc(NC(=O)CN2C(=O)NC3(CCC(C)CC3)C2=O)c(Cl)c1 (configuration not stated) 21%
Cc1cc(NC(=O)CN2C(=O)NC3(CCCCC3)C2=O)no1 -14.1%
Cc1cc(NC(=O)CN2C(=O)NC3(CCCCCC3)C2=O)no1 -1.33%
CCCNC(=O)c1cccc(NC(=O)C(C)C)c1 -3.07%
O=C(NC1CCCc2ccccc21)c1cccc(S(=O)(=O)N2CCOCC2)c1 (configuration not stated) 2.84%
Cc1ccc(OCC(=O)Nc2sc3c(c2C#N)CCC3)cc1 4.24%
CCc1onc(C)c1C(=O)Nc1cc(C)ccc1OC 7.34%
COc1ccc2c(c1)SCC/C2=C\CN1C(=O)CCC1=O -6.21%
Cn1c(NCCc2ccccc2)cc(=O)n(C)c1=O 1.23%
COc1ccc(NC(=O)CSc2n[nH]c(N)n2)c([N+](=O)[O-])c1 56.1%
CCN(CC)C(=O)CSc1nc2ccc(NC(=O)CSc3nnc(N)s3)cc2s1 19.7%
COc1ccc(NC(=O)CSc2nnc(N)s2)c([N+](=O)[O-])c1 8.5%
Cc1ccc(NC(=O)CSc2nnc(N)s2)c([N+](=O)[O-])c1 26.8%
CCN(CC)S(=O)(=O)c1cccc(NC(=O)CSc2nnc(N)s2)c1 2.68%
CCc1nc(SCC(=O)Nc2ccc(OC)cc2[N+](=O)[O-])n[nH]1 11.8%
CCCCOC(=O)C(C#N)c1nc2ccccc2nc1N1CCN(Cc2ccc3c(c2)OCO3)CC1 (configuration not stated) -4.21%
C/C(=N\NC(=O)c1ccc(CN2CCOCC2)cc1)c1ccc(NC(=O)c2ccccc2)cc1 4.99%
COc1ccc(C2CC(c3ccccc3)=NN2C(=O)COC(=O)CNC(=O)c2ccccc2)cc1 (configuration not stated) -5.9%
CCCCC(CC)C(=O)Nc1ccccc1C#N (configuration not stated) 2.15%
CCOC(=O)C1CCCCN1Cc1cn[nH]c1-c1ccc(F)cc1F (configuration not stated) 0.93%
CCOC(=O)NC1(Nc2cccc(Cl)c2)Oc2ccccc2O1 13.3%
Cc1[nH]n(C(C)(C)C)c(=O)c1Sc1ccc(Cl)cc1 -0.55%
Cc1[nH]n(-c2ccccc2)c(=O)c1-c1ccc(Cl)cc1 14.5%
O=C(CC1Oc2ccccc2NC1=O)NCc1ccccc1 (configuration not stated) 2.31%
CC(=O)NCCc1nc2ccccc2n1CCOc1ccccc1C -3.06%
COCc1cc(=O)n2[nH]c(-c3cccc(Br)c3)cc2n1 6.67%
O=C(O)c1cccc(NC(=S)N/N=C/c2cccc(O)c2)c1 56.3%
O=C(O)c1cccc(NC(=S)N/N=C/c2ccccn2)c1 26.1%
COc1cc(/C=N/NC(=S)Nc2cccc(C(=O)O)c2)cc(OC)c1OC 41%
COc1ccc(/C=N/NC(=S)Nc2cccc(C(=O)O)c2)cc1OC 38.7%
Cc1cccc(NC(=S)N/N=C/c2c[nH]c3ccccc23)c1 7.36%
COc1cc(/C=N/NC(=S)Nc2cccc(C(=O)O)c2)ccc1O 56.1%
CCCCCCCCC(=O)N/N=C(\C)c1ccc(O)cc1O 0.48%
Cc1ccccc1OCCn1cc(/C(N)=N/O)c2ccccc21 3.74%
CCO[C@@H]1OC(C(=O)N2CCOCC2)=C[C@H](c2coc3ccccc3c2=O)[C@H]1CCCO -0.63%
CC(=O)c1ccc(NC(=O)c2ccc(S(=O)(=O)c3ccccc3)cc2)cc1 -3.53%
O=C(CC(Nc1ccc(F)cc1)c1ccccc1)c1ccccc1 (configuration not stated) -9.06%
O=C(CN(Cc1ccccc1)C(=O)c1ccco1)NCc1ccc(F)cc1 4.59%
COCc1cc(C)nc(SCC(=O)Nc2cccc(C)c2C)c1C#N 6.16%
O=C(CSc1ccc(Cl)cc1)Nc1cccc(-c2nnc(-c3ccco3)o2)c1 6.07%
O=C(CSc1nc(O)cc(=O)[nH]1)N1c2ccccc2Sc2ccccc21 39.5%
N#Cc1c(N)nc(-c2ccccc2)nc1-c1ccccc1 -4.62%
N#Cc1c(-c2ccccc2)nc(-c2ccccc2)[nH]c1=O 5.14%
Cc1nc(SCC(=O)N2c3ccccc3Sc3ccccc32)n[nH]1 17.3%
O=C(CSc1nc(-c2ccc(Cl)cc2)[nH]c(=O)n1)Nc1cccc(Cl)c1 -10.8%
Cc1cccc(NC(=O)CSc2nnc(-c3ccccc3)n2N)c1C 1.89%
O=C(CCn1c(=O)oc2ccccc21)NC1=NCCS1 4.21%
C(=C\c1ccccc1)/C=N/N1CCN(Cc2ccccc2)CC1 3.39%
O=c1c2sccc2nc(SCc2cc(=O)n3ccccc3n2)n1Cc1ccccn1 18%
O=C(CSc1ccc(Cl)cc1)Nn1cnnc1 8.97%
N#CCCN1CCN(S(=O)(=O)c2ccc(S(=O)(=O)NC3CCCC3)cc2)CC1 5.82%
O=C(Cn1nc2n(c1=O)-c1ccccc1SC2)N/N=C/c1cccnc1 3.98%
COc1ccc(CN2C(=O)c3ccccc3C2=O)cc1C(=O)OC(C)C(=O)NC(N)=O (configuration not stated) -1.41%
